PostGolgi ctrl = growth of the yeast control strain, post-Golgi counter-screen; inhibition, % at 10 µM; actives 5% (n = 98,000); efflux-deficient yeast background strain, growth absorbance A615, 16 h; AID 738
CYP2C19 inhib = inhibitors of human CYP2C19; P33261; CYP2C19 Supersomes, luciferin-H EGE luminescence, 30 min; inhibition, % at 5 µM; AID 778; actives 21% (n = 96,000);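 active = CYP2C19 inhibition above a set limit at 5 µM in the primary screen, cut at about 50% in these data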;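 also: plate controls were negative control wells for no effect and 2.5 mM tranylcypromine positive control for full effect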
CYP2C9 activ = increases human cytochrome P450 2C9 activity; recombinant CYP2C9, luciferin-H conversion, luminescence; hits give high values; factor 1 = untreated enzyme, 0 = blocked; P11712; activation factor at 5 µM; actives 1.4% (n = 96,000);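 active = activation factor of 2 or more for CYP2C9 at a 5 µM dose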;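 also: 0 = sulfaphenazole-blocked wells and 1 = vehicle-only wells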
Target sequence (P11712 whole entry, looked up): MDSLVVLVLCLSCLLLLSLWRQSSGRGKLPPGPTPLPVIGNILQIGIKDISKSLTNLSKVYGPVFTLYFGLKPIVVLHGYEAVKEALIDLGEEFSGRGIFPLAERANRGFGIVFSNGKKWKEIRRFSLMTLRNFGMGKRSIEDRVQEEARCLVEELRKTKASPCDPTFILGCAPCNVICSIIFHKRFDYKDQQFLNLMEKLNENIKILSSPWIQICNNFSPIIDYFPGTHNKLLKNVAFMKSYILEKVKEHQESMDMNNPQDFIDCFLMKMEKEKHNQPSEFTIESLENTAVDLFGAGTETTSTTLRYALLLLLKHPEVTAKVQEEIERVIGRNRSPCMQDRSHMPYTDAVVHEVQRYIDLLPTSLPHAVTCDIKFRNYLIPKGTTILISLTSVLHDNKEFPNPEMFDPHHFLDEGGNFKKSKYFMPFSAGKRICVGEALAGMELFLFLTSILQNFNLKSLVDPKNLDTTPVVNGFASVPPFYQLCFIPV
PostGolgi yeast = growth inhibition of a yeast mutant, post-Golgi transport screen | actives 0.9% (n = 98,000) | post-Golgi transport phenotypic cell assay | inhibition, % at 10 µM | AID 739;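 also: yeast cells grown in 1536-well plates; yeast grown about 18 h at 30C before absorbance read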
CYP2C9 inhib = human CYP2C9 inhibition; P11712; inhibition, % at 5 µM; actives 20% (n = 96,000); CYP2C9 Supersomes, luciferin-H conversion, luminescence;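 active = blocking of liver enzyme CYP2C9 beyond about 50% at 5 µM, limit read from the data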
CYP2C19 activ = increases human CYP2C19 enzyme activity; P33261; recombinant CYP2C19, luciferin-H EGE luminescence; hits give high values; 0 = fully inhibited enzyme, 1 = untreated enzyme; activation factor at 5 µM; 96,000 tested, under 10 active;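 active = activation factor of at least 2 at 5 µM in the primary screen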;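 also: 0 = wells with 2.5 mM tranylcypromine and 1 = vehicle-only wells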
The depositor's hits bear a star; nt = not tested or not shown. Shown are actives, neighbours in structure and some others; about 32% of the full set was active somewhere. Rule as the data show it, unless noted: active = inhibition above about 30%; inactive = the rest.

SMILES	PostGolgi ctrl	CYP2C19 inhib	CYP2C9 activ	PostGolgi yeast	CYP2C9 inhib	CYP2C19 activ
COc1cccc(-c2cc(C(=O)N3CCN(c4ncccn4)CC3)c3ccccc3n2)c1	21.6	73.0*	0	0.5	96.3*	0.3
CCOC(=O)C1=C(C)NC(SCC(=O)O)=NC1c1ccccc1 (configuration not stated)	1.7	16.1	0.8	0.6	16.0	0.8
CCCC(=O)Nc1ccc(C(=O)NNC(=S)NC(=O)c2cccs2)cc1	-4.4	6.9	0.7	17.7	27.8	0.9
Cn1c(=O)c(=O)n(C)c2cc(S(=O)(=O)N3CCCCCC3)ccc21	6.3	1.5	1	1.0	4.9	1
CCCC(C)NC(=O)c1ccc(C2SCC(=O)N2Cc2ccco2)cc1 (configuration not stated)	8.4	17.9	0.9	1.4	12.8	0.8
COc1cccc(N(CC(=O)NCCSc2ccccc2)S(C)(=O)=O)c1	-6.0	93.4*	0.4	2.1	56.0*	0.1
O=C(CS(=O)c1cccc(C(F)(F)F)c1)Nc1ccc(Cl)cc1Cl (configuration not stated)	5.2	99.6*	2.1*	-4.9	-112.7	0
CCCCNCCCOc1cccc(Cl)c1Cl	3.5	27.2	1.3	-1.0	-26.1	0.7
CC(=O)Nc1cccc(-c2nnc(SCC(=O)n3c4c(c5ccccc53)CCCC4)n2C)c1	3.2	92.9*	1.1	-6.6	-11.6	0.1
COc1ccc(-c2csc(NC(C)=O)n2)cc1OC	7.4	68.2*	0.4	15.4	64.8*	0.3
COc1ccccc1S(=O)(=O)Cc1ccc(C(=O)NCc2ccc3c(c2)OCO3)o1	2.7	61.0*	0.3	1.7	74.6*	0.4
CC1CCCCN1C(=O)CSc1nc2cc3c(cc2c(=O)n1Cc1ccc2c(c1)OCO2)OCO3 (configuration not stated)	7.2	48.7	0.5	2.6	51.5*	0.5
O=C(CCn1c(=O)c2ccccc2n(CC(=O)NC2CCCC2)c1=O)NCc1ccco1	8.4	16.3	0.5	5.0	54.3*	0.8
Cc1ccc(-c2nnc(SCC#CCOC(=O)c3ccco3)o2)cc1	6.8	88.8*	0.1	-5.9	89.1*	0.1
Cc1nccn1CC(O)COC1CCCCC1 (configuration not stated)	13.3	0.3	1.1	18.7	-8.6	1
Cc1ccc2[nH]c(=O)c3cc(C(=O)N(CCCOC(C)C)Cc4ccco4)sc3c2c1	14.1	37.0	0.4	5.5	57.6*	0.6
C=CCOc1nc2c(c(=O)n(C)c(=O)n2C)n1Cc1c(Cl)cccc1Cl	19.6	62.2*	0.6	13.2	44.3	0.4
COc1cccc(C(CC(=O)NCc2ccco2)NS(=O)(=O)c2ccc(C)cc2)c1OC (configuration not stated)	4.0	80.6*	0.7	1.5	34.8	0.2
Cc1ccc(NS(=O)(=O)c2ccc(OCC(=O)Nc3cccc([N+](=O)[O-])c3)c(C)c2)cc1	0.1	52.3*	0.1	-1.8	88.9*	0.5
COc1ccc(N(CC(=O)NCc2cccs2)S(=O)(=O)c2cccnc2)cc1	30.1*	84.4*	0.4	-7.3	63.9*	0.2
Cc1ccc2c(CC(=O)OC(C)C(=O)NCc3ccc4c(c3)OCO4)coc2c1 (configuration not stated)	13.6	53.3*	0.1	-4.8	94.3*	0.5
COC(=O)c1[nH]c2cc(OC)c(OC)cc2c1NC(=O)CN1CCN(Cc2ccccc2)CC1	nt	36.2	0.7	nt	27.5	0.6
O=C(COc1ccccc1O)Nc1ccccc1Cl	12.4	37.0	1	-6.4	4.9	0.6
COCCn1c(SCC(=O)N2CCC(C)CC2)nc2ccccc2c1=O	11.1	44.1	0.6	-11.3	39.2	0.6
O=C(Oc1cccc(N2C(=O)CCC2=O)c1)C1CC(=O)N(c2ccc(F)cc2)C1 (configuration not stated)	9.1	-13.4	0.9	4.8	7.6	1.1
SMILES	PostGolgi ctrl	CYP2C19 inhib	CYP2C9 activ	PostGolgi yeast	CYP2C9 inhib	CYP2C19 activ
CC(=O)c1ccc(OCC(O)CN2CCN(c3ccccn3)CC2)cc1 (configuration not stated)	6.6	34.2	0.8	-0.2	18.7	0.7
O=C(NCCc1ccccc1)C1CC(c2ccccc2O)=NO1 (configuration not stated)	17.0	87.1*	0.7	3.6	33.3	0.1
O=C1C(=O)N(c2cccc(Cl)c2)C(c2ccccc2[N+](=O)[O-])/C1=C(\O)c1ccccc1 (configuration not stated)	1.4	9.9	0.1	8.1	86.4*	0.9
CN(C)C(=O)CSc1nnc2sc3ccccc3n12	nt	1.6	1.3	nt	-32.2	1
CC(=O)Nc1ccc(C(=O)n2nc(C)cc2C)cc1	nt	3.8	1.1	nt	-8.1	1
COC(=O)c1ccc2[nH]c(C)c(CN3CCCC3)c(=O)c2c1	2.0	2.1	1.1	1.2	-12.3	1
C=CCn1c(SCC(=O)Nc2sccc2C(N)=O)nc2ccc(Cl)cc2c1=O	13.6	-1.9	0.8	-3.1	17.9	1
O=C(CSCc1ccccc1)NCc1ccc2c(c1)OCO2	7.0	54.2*	0.1	-3.2	91.0*	0.5
Cc1ccc(-c2nc(CSCC(=O)NCCCN3CCOCC3)c(C)o2)cc1	2.1	10.9	0.9	7.2	10.9	0.9
CCCS(=O)(=O)c1c(S(=O)(=O)CCC)c2ccccn2c1C(=O)OC	3.3	20.1	0.5	0.6	51.7*	0.8
COc1ccc(N2CCN(c3oc(COc4ccccc4)nc3C#N)CC2)cc1	20.5	nt	nt	-6.0	nt	nt
Cc1occc1C(=O)NCc1cccc(CNC(=O)c2ccoc2C)c1	-1.7	9.8	0.9	5.3	10.0	0.9
CN(N)C(=S)NCc1ccccc1	3.5	8.8	0.9	10.4	5.4	0.9
O=C(OCc1cc2ccccc2[nH]c1=O)c1ccccc1	7.8	58.8*	0.6	-2.6	44.0	0.4
CC(C)(C)NS(=O)(=O)c1ccc(CCC(=O)N2CCOCC2)cc1	-5.8	29.2	0.8	0.9	24.1	0.7
CCn1nc(C)c(/C=N/NC(=O)c2ccoc2C)c1C	11.8	38.7	0.9	-2.7	14.3	0.6
CCOC(=O)c1cc(NC(=O)N2CCCCC2)c(C)nc1C	4.1	10.6	1.1	1.0	-9.5	0.9
COc1nc(N2CCCCCC2)nc(N2CCCCCC2)n1	32.3*	46.5	0.5	22.7	50.8*	0.5
Cc1ccc2nc3sc(C(=O)Nc4ccc(N5CCOCC5)cc4)c(N)c3cc2c1	-3.3	14.7	0.9	16.6	5.8	0.9
CC1CCN(c2[nH]c(=S)c(C#N)c3c2CCCC3)CC1	2.3	22.7	0.6	0.0	44.9	0.8
NS(=O)(=O)c1ccc(CCNC(=O)c2cccnc2)cc1	1.6	nt	nt	-7.3	nt	nt
